SMILES strings stand for the structures. The list shows a part of the results. A call without a number means that no potency is given here. Results filed as inconclusive are left out. Active and inactive are the calls of the source. Calls come from the whole dose curve; as a rule, active = well fitted inhibition curve with a large enough effect; inconclusive = small, poorly fitted or top-dose-only effect; inactive = flat fitted curve, though single readings scatter.

The record followed here is PubChem BioAssay AID2547 (National Center for Advancing Translational Sciences (NCATS), 2010).
Potency is the fitted concentration of half-maximal effect.

This test in a line: Secondary Assay for Inhibitors of Human Galactokinase (GALK): HEK-293 Cell Viability Assay. The settings on record: HEK-293 viability, ATP luminescence (CellTiter-Glo), 24/48 h; series mostly up to 46.1 µM. As to the method: NIH Molecular Libraries Probe Production Centers Network [MLPCN] NIH Chemical Genomics Center [NCGC] MLPCN Grant: R03 MH085689-01 Assay Submitter (PI): Kent Lai (University of Utah School of Medicine, 50 N Mario Capecchi Drive, Salt Lake City, UT 84132) NCGC Assay Overview Cytotoxicity of the active compounds in the GALK qHTS screen (AID 1868) was assessed using the CellTiter-Glo Luminescent Cell Viability Assay kit (Promega, USA) in the HEK-293 (ATCC) cell line. CellTiter-Glo measures the intracellular ATP present in metabolically active cells using Ultra-Glo as the luciferase to detect ATP levels. In brief, the luciferase in the buffer catalyzes the oxidation of luciferin to oxyluciferin and light which is dependent on ATP. […] Wells treated with various concentrations of cycloheximide (Sigma) and DMSO, and wells with media alone were used as positive and negative controls, respectively. […] [1] http://www.promega.com/tbs/tb288/tb288.pdf
NCGC Assay Protocol Summary: HEK-293 cells were grown in a flask up to 80% confluence. Cells were trypsinized, washed, and resuspended in MEM Eagle + 10% FBS + 1% pen-strep media at a concentration of 120 cells/uL. Five uL/well of cell solution was dispensed into a 1536-well assay plates (Greiner, solid white medium-binding plates) with Aurora Discovery BioRAPTR Flying Reagent Dispenser (FRD; Beckton-Dickenson). Cells were pre-incubated at 37 degree Celsius, 5% CO2 for four hours. Compound and control solutions (23nL) were then transferred to the assay plate using the Kalypsys 1536-pin tool. Assay plates were re- incubated at 37 degree Celsius, 5% CO2. After 24 or 48 hours, five uL of CellTiter Glo detection reagent was added. Luminescence signal was read with Perkin Elmer ViewLux plate reader after 30 min room temperature incubation.
For orientation: Cellular ATP, detected with luciferase, serves as a proxy for viable cell number.
For the compound `N#C/C(=C(/O)Cc1cccc2ccccc12)c1nc2ccccc2s1`, the Potency entry was “inactive”. Take `COc1cccc2cc(-c3cc(=O)oc4cc(C)c(O)cc34)oc12`: the Potency result is “inactive”.

Turning to `CCS(=O)(=O)C1=NSC2=NC(=O)/C(=C\c3ccc(OS(=O)(=O)c4ccccc4)cc3)C(=N)N21`, the Potency entry was “inactive”. For the compound `O=C1Nc2ccc([N+](=O)[O-])cc2C1=Nc1cccc(CO)c1`, the Potency result is “inactive”. In the case of `N#Cc1c(N2CCCCC2)nc(N)c2c(N)nc(SCC(=O)O)cc12` it was “inactive”. On to `O=C1CCCC2=C1[C@@]1(CCC(c3ccccc3)C1)N=C(Nc1nc3ccccc3o1)N2` (some centres undefined), for which the Potency result is “inactive”. With `O=C(Nc1nnc(S(=O)(=O)N2CCOCC2)s1)c1cccc(Br)c1` the entry was “inactive”; with `Oc1c(Cl)cc(Cl)c(Cl)c1Cc1c(O)c(Cl)cc(Cl)c1Cl`, 7.91 µM (active); with `CCOC(=O)c1c(C)[nH]c2c1-c1ccccc1C(=O)C2=O`, 11.2 µM (active).
